Measured values published in PubChem BioAssay (NCATS).
Results filed as inconclusive are left out. A call without a number means that no potency is given here. Active and inactive are the calls of the source. Calls come from the whole dose curve; as a rule, active = well fitted curve in the direction sought with a large enough effect; inconclusive = small, poorly fitted or top-dose-only effect, or another doubt; inactive = no such curve, though single readings can be large; an effect the other way counts as inactive or inconclusive.
Potency is the fitted concentration of half-maximal effect.

What follows are molecules tested on Zika virus NS2B-NS3 protease (assay: Primary screen GU AMC qHTS for Zika virus inhibitors (AID 1347154; note: nearly all actives have a fitted effect of over 70% in size)). Details: Zika NS2B-NS3 unlinked protease, AMC fluorogenic substrate; series mostly up to 54.1 µM.
Method in brief: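 Unlinked Zika NS2B hydrophilic domain–NS3 protease complex at 25 nM in 10 mM Tris-HCl pH 8.0, 0.01% Tween 20, with an AMC peptide substrate. Fluorescence change (340/450 nm) over 15 min at room temperature, normalized to controls, fitted to 4-parameter Hill.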
In the case of `Cc1csc(NC(=O)c2sc3nc4c(c(C(F)(F)F)c3c2N)CCC4)n1`, the Potency is reported as “inactive”.
With `CC(C)OC(=O)C1=CN(C(=O)c2ccc(F)c(F)c2)CC(C)(C)c2c1[nH]c1ccccc21` the Potency was “inactive”.
In the case of `OCCn1cc(-c2cnc3nnn(Cc4ccc5ncccc5c4)c3n2)cn1`, the Potency is reported as “inactive”.
With `CC(C)(C)OC(=O)CN(Cc1ccc(Cl)cc1)Cc1ccc([N+](=O)[O-])s1` the Potency was “inactive”.
`CN(C)c1ccc(Nc2nc(N)n(C(=O)c3c(F)cccc3F)n2)cc1` was tested, and the Potency was “inactive”.
`Cc1cc(C=c2sc3nc4ccccc4n3c2=O)c(C)n1-c1ccccc1` was tested, and the Potency was “inactive”.
In the case of `O=c1[nH]c(-c2ccc(C(F)(F)F)cc2)nc2c1CSCC2`, the Potency is reported as “inactive”.
`CC[C@@H](C)[C@H](NC(=O)[C@H](CC1CCCCC1)NC(=O)c1ccno1)C(=O)N1CCC2(CCc3ccccc32)CC1` was tested, and the Potency was “inactive”.
With `CC(=O)NC(C)c1ccc(Oc2ccc(OC(C)C)cc2)cc1` (configuration not stated) the Potency was “inactive”.
`CNC(=O)c1ccc(C)c(-n2c(C)cc(OCc3ccc(F)cc3F)c(Br)c2=O)c1` was tested, and the Potency was “inactive”.
For `Cc1ccnc(NS(=O)(=O)c2ccc(NC(=O)Nc3ccc(S(=O)(=O)Nc4nccc(C)n4)cc3)cc2)n1`, the Potency was 24.1 µM (active).
With `Cc1cc(Nc2nc(N[C@@H](C)c3ncc(F)cn3)ncc2Cl)n[nH]1` the Potency was “inactive”.
With `COc1cc2c(cc1OC)CN(CCc1ccc(NC(=O)c3cccc4c(=O)c5cccc(OC)c5[nH]c34)cc1)CC2` the Potency was “inactive”.
`COc1cc(F)c(F)c(Nc2ccc(I)cc2F)c1NS(=O)(=O)C1(C[C@H](O)CO)CC1` was tested, and the Potency was “inactive”.
For `Cc1cc([C@@H](C)Nc2ccccc2C(=O)O)c2nc(N3CCOCC3)cc(=O)n2c1`, the Potency was “inactive”.
`C[C@H](NC(=O)Cc1cc(F)cc(F)c1)C(=O)N[C@@H]1C(=O)N(C)c2ccccc2-c2ccccc21` was tested, and the Potency was “inactive”.
In the case of `CN(C)C(=O)c1ccc(S(=O)(=O)c2ccc(NC(=O)[C@@](C)(O)C(F)(F)F)c(Cl)c2)cc1`, the Potency is reported as “inactive”.
In the case of `COc1nc(-c2ccc3c(c2)OCO3)n(-c2ccc(NC(=O)CSc3ccccc3)cc2)n1`, the Potency is reported as “inactive”.
For `CC1(C)CNc2cc(NC(=O)c3cccnc3NCc3ccncc3)ccc21`, the Potency was “inactive”.
For `O=C(Nc1cccnc1)N1CCC(Cc2cccc(Oc3ccc(C(F)(F)F)cn3)c2)CC1`, the Potency was “inactive”.
With `O=C1CCCC2=C1C(c1[nH]ncc1Cl)N=C(Nc1nc3ccccc3o1)N2` (configuration not stated) the Potency was “inactive”.
In the case of `O=C(Nc1ccc(F)c(C(F)(F)F)c1)Nc1nnc(-c2ccncc2)s1`, the Potency is reported as “inactive”.
With `CCc1cc(Nc2nccc(-c3c(-c4ccc(OC)c(C(=O)Nc5c(F)cccc5F)c4)nc4ccccn34)n2)c(OC)cc1N1CCC(N2CCN(S(C)(=O)=O)CC2)CC1` the Potency was “inactive”.

These molecules were tested on Zika virus NS2B-NS3 protease (unlinked complex) (assay: Primary screen GU Rhodamine qHTS for Zika virus inhibitors: Unlinked NS2B-NS3 protease assay (AID 1347159; note: nearly all actives have a fitted effect of over 60% in size)). Details: Recombinant ZIKV NS2B-NS3 protease, Rhodamine110 substrate fluorescence; series mostly up to 107 µM.
Method in brief: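 Buffer 10 mM Tris-HCl pH 8.0, 0.01% Tween 20. Unlinked protease 25 nM; compound preincubation 15 min, RT, protected from light. Substrate Rhod110, 1.5 microM; ~15% conversion in 15 min.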
With `Cc1csc(NC(=O)c2sc3nc4c(c(C(F)(F)F)c3c2N)CCC4)n1` the Potency was “inactive”.
For `CC1(C)Cc2c(-c3ccccc3)c(-c3ccc(Cl)cc3)c(CC(=O)O)n2C1`, the Potency was 10 µM (active).
`CC(C)OC(=O)C1=CN(C(=O)c2ccc(F)c(F)c2)CC(C)(C)c2c1[nH]c1ccccc21` was tested, and the Potency was “inactive”.
`OCCn1cc(-c2cnc3nnn(Cc4ccc5ncccc5c4)c3n2)cn1` was tested, and the Potency was 50.1 µM (active).
In the case of `COc1c(Cl)cc2c([nH]c3cnccc32)c1NC(=O)c1cccnc1C`, the Potency is reported as “inactive”.
For `CN(C)c1ccc(Nc2nc(N)n(C(=O)c3c(F)cccc3F)n2)cc1`, the Potency was “inactive”.
For `O=c1[nH]c(-c2ccc(C(F)(F)F)cc2)nc2c1CSCC2`, the Potency was “inactive”.
`N#CC[C@H](C1CCCC1)n1cc(-c2ncnc3[nH]ccc23)cn1` was tested, and the Potency was “inactive”.
`CN(C(=O)c1ccc(F)cc1C(F)(F)F)C1CCN(c2nnc(-c3ccnn3C)c3ccccc23)CC1` was tested, and the Potency was “inactive”.
For `C[C@@H]1CN(Cc2ccc(F)cc2)[C@@H](C)CN1C(=O)c1cc2c(C(=O)C(=O)N(C)C)cn(C)c2cc1Cl`, the Potency was “inactive”.
With `Cc1cnc(Nc2ccc(OCCN3CCCC3)cc2)nc1Nc1cccc(S(=O)(=O)NC(C)(C)C)c1` the Potency was “inactive”.
In the case of `CC(C)(N)C(=O)N[C@H](COCc1ccccc1)C(=O)N1CCC2(CC1)CN(S(C)(=O)=O)c1ccccc12`, the Potency is reported as “inactive”.
In the case of `CNC(=O)c1ccc(C)c(-n2c(C)cc(OCc3ccc(F)cc3F)c(Br)c2=O)c1`, the Potency is reported as “inactive”.
`Cc1ccnc(NS(=O)(=O)c2ccc(NC(=O)Nc3ccc(S(=O)(=O)Nc4nccc(C)n4)cc3)cc2)n1` was tested, and the Potency was “inactive”.
In the case of `Cn1cc(-c2ccc3nnc(C(F)(F)c4ccc5ncccc5c4)n3n2)cn1`, the Potency is reported as “inactive”.
`Cc1cc(Nc2nc(N[C@@H](C)c3ncc(F)cn3)ncc2Cl)n[nH]1` was tested, and the Potency was “inactive”.
`COc1cc2c(cc1OC)CN(CCc1ccc(NC(=O)c3cccc4c(=O)c5cccc(OC)c5[nH]c34)cc1)CC2` was tested, and the Potency was 39.8 µM (active).
In the case of `CN(C)C(=O)c1ccc(S(=O)(=O)c2ccc(NC(=O)[C@@](C)(O)C(F)(F)F)c(Cl)c2)cc1`, the Potency is reported as “inactive”.
`COc1ccc(CCN2CCN(CCCc3ccccc3)CC2)cc1OC` was tested, and the Potency was “inactive”.
With `CCCS(=O)(=O)Nc1ccc(F)c(C(=O)c2c[nH]c3ncc(Cl)cc23)c1F` the Potency was “inactive”.
For `COc1nc(-c2ccc3c(c2)OCO3)n(-c2ccc(NC(=O)CSc3ccccc3)cc2)n1`, the Potency was “inactive”.
For `S=C(NCc1ccc2c(c1)OCO2)N1CCN(c2ncnc3c2oc2ccccc23)CC1`, the Potency was “inactive”.
In the case of `COc1ccccc1[C@H](c1cccc2ccccc12)[C@@](C)(C#N)C(=O)N1CCC(c2cccc(C(F)(F)F)c2)CC1`, the Potency is reported as “inactive”.
For `CC1(C)CNc2cc(NC(=O)c3cccnc3NCc3ccncc3)ccc21`, the Potency was “inactive”.
`CCOc1cc(C(=O)Nc2ccc(Cl)c(-c3nc4ccccc4[nH]3)c2)cc(OCC)c1OCC` was tested, and the Potency was “inactive”.
In the case of `COc1cc(Oc2ccnc3cc(OC)c(OC)cc23)ccc1NC(=O)NC(C)c1nccs1` (configuration not stated), the Potency is reported as “inactive”.
For `O=C1CCCC2=C1C(c1[nH]ncc1Cl)N=C(Nc1nc3ccccc3o1)N2` (configuration not stated), the Potency was “inactive”.
With `O=C(Nc1ccc(F)c(C(F)(F)F)c1)Nc1nnc(-c2ccncc2)s1` the Potency was 8.91 µM (active).
`CCc1cc(Nc2nccc(-c3c(-c4ccc(OC)c(C(=O)Nc5c(F)cccc5F)c4)nc4ccccn34)n2)c(OC)cc1N1CCC(N2CCN(S(C)(=O)=O)CC2)CC1` was tested, and the Potency was “inactive”.
